# Measurements published in PubChem BioAssay (Tox21).
# Unmarked numbers belong to inactive results. Records with an inconclusive call do not appear. Where a call stands in place of a potency, no number is given. The source made the active and inactive calls. Unless noted, the call rests on the fitted dose curve; in most records, active means well fitted curve in the direction sought with a large enough effect in the repeat runs; inconclusive means weak or mixed curves; inactive means no such curve, though single readings can be large; an effect the other way counts as inactive or inconclusive.
# Assays:
# [1] = qHTS assay to identify small molecule agonists of the AP-1 signaling pathway - cell viability counter screen (AID 1159525; calls by dose curve; further: nearly all actives have a fitted effect of over 55% in size; further: potency means the concentration at half of the fitted maximal effect)
# How it was run: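 Intracellular ATP by Cell Titer Glo luminescence (30 min, RT) in the same ME-180 AP-1-bla wells after the 5 h compound exposure at 37 °C. Normalised to tetra n-octyl ammonium bromide and DMSO controls.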
# [2] = A CellTox Green Cytotoxicity Assay to monitor cytotoxicity in HEK293 cells - 40 hour (AID 1224871); further: nearly all actives have a fitted effect of over 45% in size; further: potency means the concentration at half of the fitted maximal effect
# How it was run: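 Real-time, in one plate: 600 HEK293 cells/well with dead-cell DNA dye, pinned compound after 5 h, 37 C incubation over 40 h; viable cells give no appreciable fluorescence.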
# [3] = A CellTox Green Cytotoxicity Assay to monitor cytotoxicity in HepG2 cells - 16 hour (AID 1224876); further: nearly all actives have a fitted effect of over 45% in size
# How it was run: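 Cytotoxicity was tracked as dead-cell DNA fluorescence in HepG2 cells treated with test compounds at 37 C; each time-point value comes from one kinetic series spanning 0, 8, 16, 24, 32 and 40 h.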
# [4] = qHTS RealTime-Glo MT Cell Viability Assay in HepG2 cells - 32 hour (AID 1224877); further: nearly all actives have a fitted effect of over 55% in size
# How it was run: (§1)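 Tox21 10K library screened in qHTS format on HepG2 cells carrying RealTime-Glo reagents. Compounds were added after a 5 h preincubation, and the luminescent signal from continuous culture was measured repeatedly during 40 h treatment.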
# [5] = qHTS RealTime-Glo MT Cell Viability Assay in HEK293 cells - 0 hour (AID 1224880); further: top concentration of the series differs between compounds; nearly all actives have a fitted effect of over 45% in size
# How it was run: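 Kinetic, non-lysing viability readout. Seed HEK293 (600/well) with reagent, incubate 5 h at 37 C/5% CO2, pin 23 nL compound in DMSO, incubate at 37 C, read luminescence at 0, 8, 16, 24, 32, 40 h.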
# [6] = qHTS RealTime-Glo MT Cell Viability Assay in HepG2 cells - 0 hour (AID 1224889); further: nearly all actives have a fitted effect of over 50% in size; further: potency means the concentration at half of the fitted maximal effect
# How it was run: as §1
# [7] = qHTS assay to identify small molecule antagonists of the androgen receptor (AR) signaling pathway using the MDA cell line in the presence of 0.5 nM R1881 - cell viability counter screen (AID 1259242); further: nearly all actives have a fitted effect of over 45% in size
# How it was run: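 Cells seeded at 3,000/well and allowed 5 hr at 37C, 0% CO2 before compound transfer and R1881 (0.5 nM final) addition; 16 hr later, live-cell protease fluorescence indicated cytotoxicity.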
# [8] = qHTS assay to identify small molecule agonists of the sonic hedgehog signaling (Shh) pathway - cell viability counter screen (AID 1259366); further: nearly all actives have a fitted effect of over 50% in size
# How it was run: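 CellTiter-Fluor fluorescence read-out, 1 hr at 37C, added after 23hr compound exposure. Cells: 3T3 Gli1-Luc, an NIH/3T3 clone with stably integrated Gli1-Luc reporter, plated 4hr before compound.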
# [9] = qHTS assay to identify small molecule antagonists of the sonic hedgehog signaling (Shh) pathway (AID 1259369; calls by dose curve)
# How it was run: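 Read-out is luminescence from a firefly luciferase gene controlled by the Gli1 response element, in 3T3Gli1-Luc cells pre-incubated 4hr then exposed to compounds and conditioned medium for 24hr.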
# [10] = qHTS assay to identify small molecule agonists of the estrogen receptor alpha (ER-alpha) signaling pathway in the presence of an antagonist - cell viability counter screen (AID 1259386);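 further: series mostly up to about 92 µM; cells exposed to compounds for 22 h at 37 °C before the viability read; nearly all actives have a fitted effect of over 30% in size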
# How it was run: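 Using estrogen-depleted VM7Luc4E2 cells, the 15-concentration compound series was applied together with 10.0nM ICI-182,780 and incubated 22hr at 37C/5% CO2. Cell viability was then scored by CellTiter-Fluor.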
# [11] = qHTS assay to identify small molecule antagonists of the TGF-beta/Smad signaling pathway - cell viability counter screen (AID 1346824); further: nearly all actives have a fitted effect of over 50% in size
# How it was run: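 Cytotoxicity counter-screen run in the same wells as the beta-lactamase Smad reporter read: CellTiter-Glo luminescence after 30 min at room temperature. HEK 293T SBE-bla cells had 5 hr compound exposure at 37 C with TGF-beta1 (0.25 ng/mL stock).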
# [12] = qHTS assay to identify small molecule agonists of the TGF-beta/Smad signaling pathway - cell viability counter screen (AID 1346829)
# How it was run: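 HEK 293T SBE-bla line, 5 hr compound exposure at 37 C, multiplexed CellTiter-Glo viability read by luminescence.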
# [13] = qHTS assay to identify small molecule agonists of the TGF-beta/Smad signaling pathway (AID 1346859; active means well fitted activation curve with a large enough effect in the signal ratio in the repeat runs, not every such curve was filed as active; the % refers to the signal ratio; further: series mostly up to about 77 µM)
# How it was run: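 Read-out: fluorescence at 460 and 530 nm (405 nm excitation) after a 2 hr room-temperature incubation with beta-lactamase FRET substrate. SBE-bla HEK 293T cells had been treated with test compounds for 5 hr at 37 C.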
# [14] = target: Voltage-gated inwardly rectifying potassium channel KCNH2 (Homo sapiens) (UniProt Q12809); experiment: Human Ether-a-go-go-Related Gene (hERG) channel small molecule antagonists: fluorescence cell-based qHTS assay (AID 1671200);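 further: hERG-expressing U2OS cells given a thallium stimulus after FluxOR II dye loading; series mostly up to about 77 µM; nearly all actives have a fitted effect of over 50% in size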
# How it was run: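 Read-out: thallium influx as a surrogate for potassium, tracked as fluorescence (480 nm ex/540 nm em) every second for 2 min after Stimulus Buffer addition in dye-loaded hERG-U2OS cells.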
# [15] = target: Aromatase (Homo sapiens) (UniProt P11511); experiment: qHTS assay to identify aromatase inhibitors (AID 743083); further: series mostly up to about 70 µM; nearly all actives have a fitted effect of over 55% in size
# [16] = target: Nuclear receptor subfamily 1 group I member 3 (Homo sapiens) (UniProt Q14994); experiment: qHTS assay to identify small molecule antagonists of the constitutive androstane receptor (CAR) signaling pathway (AID 1224838); further: nearly all actives have a fitted effect of over 40% in size
# How it was run: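 Inhibition of CITCO-driven (50 nM final) CYP2B6 reporter expression is measured in HepG2 cells stably carrying hCAR. Fifteen compound concentrations are applied for 24 h at 37 C, followed by luciferase luminescence.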
# [17] = qHTS assay to identify small molecule agonists of the estrogen related receptor signaling pathway with the pleiotropic PPARgamma coactivator (PGC) from Tox21 10K library (AID 1224842); further: nearly all actives have a fitted effect of over 15% in size
# How it was run: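 Luminescence from One-Glo (30 min, room temperature) measured after PGC/ERR cells had 18 h at 37 C with pinned compound (23 nL in DMSO). Cells had been seeded at 2,000 per well and pre-incubated 6 h.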
# [18] = target: Estrogen receptor (Homo sapiens) (UniProt P03372); experiment: qHTS assay to identify small molecule agonists of the estrogen receptor alpha (ER-alpha) signaling pathway in the presence of an antagonist (AID 1259383; calls by dose curve; further: top concentration of the series differs between compounds; nearly all actives have a fitted effect of over 15% in size)
# How it was run: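 Luminescent ERE-luciferase reporter, VM7Luc4E2 cells (endogenous ER-alpha); 10.0nM ICI-182,780 final; 15-point compound titration; 22hr at 37C; ONE-Glo, 30min RT.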
# [19] = qHTS assay to identify small molecule agonists or antagonists of the thyroid stimulating hormone receptor (TSHR) signaling pathway - wild type cell line counter screen (AID 1259384; calls by dose curve)
# How it was run: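 Counter screen in untransfected Hek293: compounds (15-point titration, triplicate) plus phosphodiesterase inhibitor Ro20-1724 added after 18 h plating; 30 min RT. Intracellular cAMP via competitive d2/cryptate immunoassay, 1 h incubation.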
# [20] = target: Cytochrome P450 2C19 (Homo sapiens) (UniProt P33261); experiment: Cytochrome P450 Family 2 Subfamily C Member 19 (CYP2C19) small molecule antagonists: luciferase reporter qHTS assay (AID 1671197); further: potency means the concentration at half of the fitted maximal effect; nearly all actives have a fitted effect of over 65% in size
# How it was run: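 First, compounds are pinned into enzyme-substrate mix and held 10 min at room temperature. Second, NADPH regeneration solution is added and plates incubate 1 h at 37C. Third, detection reagent is added and luminescence read after 20 min.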
# Nuclear receptor subfamily 1 group I member 3 (Homo sapiens), sequence (Q14994 whole entry, looked up): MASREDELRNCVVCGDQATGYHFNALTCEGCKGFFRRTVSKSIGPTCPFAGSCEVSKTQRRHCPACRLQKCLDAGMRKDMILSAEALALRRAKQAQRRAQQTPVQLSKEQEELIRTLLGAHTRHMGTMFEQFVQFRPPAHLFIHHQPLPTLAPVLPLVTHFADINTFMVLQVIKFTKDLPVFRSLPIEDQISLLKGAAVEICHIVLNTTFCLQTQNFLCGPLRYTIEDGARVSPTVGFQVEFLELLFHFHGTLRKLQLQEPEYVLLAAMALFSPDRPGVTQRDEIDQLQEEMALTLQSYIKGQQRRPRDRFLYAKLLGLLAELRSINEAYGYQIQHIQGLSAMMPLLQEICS
# Aromatase (Homo sapiens), sequence (P11511 whole entry, looked up): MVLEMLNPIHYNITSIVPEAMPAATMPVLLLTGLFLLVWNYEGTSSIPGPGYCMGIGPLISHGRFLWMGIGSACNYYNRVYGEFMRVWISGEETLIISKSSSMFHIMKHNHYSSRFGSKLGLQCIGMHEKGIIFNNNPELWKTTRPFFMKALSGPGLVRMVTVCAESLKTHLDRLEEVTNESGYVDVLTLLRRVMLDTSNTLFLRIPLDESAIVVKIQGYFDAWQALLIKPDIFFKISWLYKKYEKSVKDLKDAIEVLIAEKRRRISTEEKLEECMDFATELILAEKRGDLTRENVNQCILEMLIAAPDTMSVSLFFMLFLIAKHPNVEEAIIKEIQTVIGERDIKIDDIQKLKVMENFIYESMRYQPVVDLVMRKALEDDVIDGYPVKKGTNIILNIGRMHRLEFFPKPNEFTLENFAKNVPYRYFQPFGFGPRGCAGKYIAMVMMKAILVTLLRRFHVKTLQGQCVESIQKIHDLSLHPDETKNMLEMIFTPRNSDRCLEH
# Voltage-gated inwardly rectifying potassium channel KCNH2 (Homo sapiens), sequence (Q12809 whole entry, looked up): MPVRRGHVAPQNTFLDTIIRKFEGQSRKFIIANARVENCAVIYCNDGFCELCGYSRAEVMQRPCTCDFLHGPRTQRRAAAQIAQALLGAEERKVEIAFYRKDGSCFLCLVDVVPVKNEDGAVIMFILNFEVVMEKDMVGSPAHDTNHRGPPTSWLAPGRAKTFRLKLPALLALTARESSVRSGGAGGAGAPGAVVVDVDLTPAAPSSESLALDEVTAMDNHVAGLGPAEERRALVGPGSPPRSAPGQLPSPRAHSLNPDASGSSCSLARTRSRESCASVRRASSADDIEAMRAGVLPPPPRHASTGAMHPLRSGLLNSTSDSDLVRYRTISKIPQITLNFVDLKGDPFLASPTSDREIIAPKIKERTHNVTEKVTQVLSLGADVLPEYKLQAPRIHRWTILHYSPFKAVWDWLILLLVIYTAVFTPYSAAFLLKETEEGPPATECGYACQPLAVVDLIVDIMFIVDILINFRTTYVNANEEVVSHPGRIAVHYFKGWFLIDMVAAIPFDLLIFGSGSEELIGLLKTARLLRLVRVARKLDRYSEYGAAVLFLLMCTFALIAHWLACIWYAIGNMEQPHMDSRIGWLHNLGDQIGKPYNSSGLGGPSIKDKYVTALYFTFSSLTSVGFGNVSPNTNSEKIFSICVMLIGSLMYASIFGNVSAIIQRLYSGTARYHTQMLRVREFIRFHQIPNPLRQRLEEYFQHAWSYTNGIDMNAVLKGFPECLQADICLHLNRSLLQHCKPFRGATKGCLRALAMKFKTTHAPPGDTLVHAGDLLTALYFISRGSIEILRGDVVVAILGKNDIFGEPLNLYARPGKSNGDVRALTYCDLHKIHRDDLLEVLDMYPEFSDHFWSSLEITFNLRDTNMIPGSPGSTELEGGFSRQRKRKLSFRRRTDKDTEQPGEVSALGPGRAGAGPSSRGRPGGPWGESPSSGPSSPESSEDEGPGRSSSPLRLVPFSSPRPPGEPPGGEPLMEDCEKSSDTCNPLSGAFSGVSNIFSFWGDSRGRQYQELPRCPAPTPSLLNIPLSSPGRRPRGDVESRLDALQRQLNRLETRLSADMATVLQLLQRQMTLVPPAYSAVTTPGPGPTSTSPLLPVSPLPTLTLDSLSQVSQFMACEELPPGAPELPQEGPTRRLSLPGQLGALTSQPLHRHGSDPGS
# Cytochrome P450 2C19 (Homo sapiens), sequence (P33261 whole entry, looked up): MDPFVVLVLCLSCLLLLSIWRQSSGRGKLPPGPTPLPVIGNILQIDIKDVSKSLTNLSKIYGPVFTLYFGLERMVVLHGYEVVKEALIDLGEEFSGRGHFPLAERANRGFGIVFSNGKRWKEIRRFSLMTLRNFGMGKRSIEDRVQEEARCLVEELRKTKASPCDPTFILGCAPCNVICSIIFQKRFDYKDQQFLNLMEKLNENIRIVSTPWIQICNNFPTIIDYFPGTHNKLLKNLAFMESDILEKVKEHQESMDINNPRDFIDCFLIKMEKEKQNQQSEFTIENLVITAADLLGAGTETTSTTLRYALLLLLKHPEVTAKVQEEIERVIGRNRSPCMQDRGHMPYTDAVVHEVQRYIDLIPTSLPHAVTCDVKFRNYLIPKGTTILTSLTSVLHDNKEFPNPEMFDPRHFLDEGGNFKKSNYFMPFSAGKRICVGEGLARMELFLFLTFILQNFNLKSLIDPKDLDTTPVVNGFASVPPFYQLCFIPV
# Estrogen receptor (Homo sapiens), sequence (P03372 whole entry, looked up): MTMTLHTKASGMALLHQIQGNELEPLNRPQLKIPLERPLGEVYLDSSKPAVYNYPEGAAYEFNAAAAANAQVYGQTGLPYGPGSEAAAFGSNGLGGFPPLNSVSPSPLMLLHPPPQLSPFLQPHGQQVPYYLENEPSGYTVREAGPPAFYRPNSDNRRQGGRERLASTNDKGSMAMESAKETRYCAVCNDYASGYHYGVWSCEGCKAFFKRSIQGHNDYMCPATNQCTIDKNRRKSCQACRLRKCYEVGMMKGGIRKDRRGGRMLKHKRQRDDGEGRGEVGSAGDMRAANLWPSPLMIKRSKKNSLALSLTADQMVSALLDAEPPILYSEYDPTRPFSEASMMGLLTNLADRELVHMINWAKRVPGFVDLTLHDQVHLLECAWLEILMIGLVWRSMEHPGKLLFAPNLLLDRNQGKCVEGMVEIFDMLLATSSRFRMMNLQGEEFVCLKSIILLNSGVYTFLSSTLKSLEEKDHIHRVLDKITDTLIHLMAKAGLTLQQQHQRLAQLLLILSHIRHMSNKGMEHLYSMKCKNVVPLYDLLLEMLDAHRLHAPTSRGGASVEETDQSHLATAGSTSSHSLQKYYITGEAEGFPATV
SMILES,Potency [1],Potency [2],Potency [3],Potency [4],outcome [5],Potency [6],Potency [7],Potency [8],Potency [9],Potency [10],Potency [11],outcome [12],outcome [13],Potency [14],Potency [15],Potency [16],Potency [17],outcome [18],outcome [19],Potency [20]
C[C@]12CC[C@@H](O)C[C@@H]1CC[C@@H]1[C@@H]2CC[C@]2(C)C(=O)CC[C@@H]12,49 µM (active),49 µM (active),inactive,inactive,inactive,34.7 µM (active),inactive,inactive,19.3 µM (active),inactive,inactive,inactive,inactive,inactive,,,,,,
COc1ccc(C(c2ccc(OC)cc2)C(Cl)(Cl)Cl)cc1,,inactive,inactive,,inactive,inactive,inactive,inactive,21.6 µM (active),,inactive,inactive,inactive,,inactive,inactive,inactive,inactive,inactive,0.354 µM (active)
Brc1cc(Br)cc(Br)c1,,,,,,,,,,,,,,,,inactive,,,,
OC(Cc1ccccc1Cl)(Cn1[nH]cnc1=S)C1(Cl)CC1 (stereo not given),inactive,inactive,inactive,inactive,,inactive,inactive,inactive,38.6 µM (active),inactive,,inactive,inactive,inactive,,inactive,,inactive,inactive,1.26 µM (active)
Nc1ccc(Cl)cc1[N+](=O)[O-],,,,,,,,,,,,,,,inactive,inactive,inactive,,,
